Experimental data taken from the supplement of paper PMC11001985.
Values without a mark were called inactive.

The targets below were run with C#CCNC(=O)CCSSCCC(=O)NCCc1ccc(C=O)c(C=O)c1 (assay: lysine labeling ratio R10:1 (500 µM / 50 µM probe), SILAC-ABPP in living cells; higher = lower intrinsic lysine reactivity toward the probe, active = 2 or less). Conditions: HeLa; probe concentrations 500 vs 50 µM.
Experimental: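 Living HeLa cells (SILAC light/heavy) in PBS at room temperature were labeled with 50 µM versus 500 µM of the lysine-reactive, reductant-cleavable probe OPA-S-S-alkyne (SILAC labeling time not stated). Probe-modified peptides were CuAAC-biotinylated, captured on neutravidin and eluted with DTT/IAA, then quantified by LC-MS/MS. R = median peptide ratio per lysine (500/50 µM), combined over 3 forward and 3 reverse SILAC replicates. Ratios are capped at 20; R < 2 = hyper-reactive.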

Chain of UniProt O94905 (O94905 whole entry): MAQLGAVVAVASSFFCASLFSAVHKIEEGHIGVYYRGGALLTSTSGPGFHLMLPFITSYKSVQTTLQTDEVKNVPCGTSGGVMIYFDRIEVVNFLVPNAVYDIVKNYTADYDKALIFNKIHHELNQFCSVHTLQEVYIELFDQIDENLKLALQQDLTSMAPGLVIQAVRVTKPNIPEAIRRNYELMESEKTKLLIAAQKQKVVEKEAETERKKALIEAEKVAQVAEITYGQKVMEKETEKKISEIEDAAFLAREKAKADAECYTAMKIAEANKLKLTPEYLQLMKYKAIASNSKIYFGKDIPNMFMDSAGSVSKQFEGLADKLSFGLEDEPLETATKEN
Chain of UniProt P26639 (P26639 whole entry): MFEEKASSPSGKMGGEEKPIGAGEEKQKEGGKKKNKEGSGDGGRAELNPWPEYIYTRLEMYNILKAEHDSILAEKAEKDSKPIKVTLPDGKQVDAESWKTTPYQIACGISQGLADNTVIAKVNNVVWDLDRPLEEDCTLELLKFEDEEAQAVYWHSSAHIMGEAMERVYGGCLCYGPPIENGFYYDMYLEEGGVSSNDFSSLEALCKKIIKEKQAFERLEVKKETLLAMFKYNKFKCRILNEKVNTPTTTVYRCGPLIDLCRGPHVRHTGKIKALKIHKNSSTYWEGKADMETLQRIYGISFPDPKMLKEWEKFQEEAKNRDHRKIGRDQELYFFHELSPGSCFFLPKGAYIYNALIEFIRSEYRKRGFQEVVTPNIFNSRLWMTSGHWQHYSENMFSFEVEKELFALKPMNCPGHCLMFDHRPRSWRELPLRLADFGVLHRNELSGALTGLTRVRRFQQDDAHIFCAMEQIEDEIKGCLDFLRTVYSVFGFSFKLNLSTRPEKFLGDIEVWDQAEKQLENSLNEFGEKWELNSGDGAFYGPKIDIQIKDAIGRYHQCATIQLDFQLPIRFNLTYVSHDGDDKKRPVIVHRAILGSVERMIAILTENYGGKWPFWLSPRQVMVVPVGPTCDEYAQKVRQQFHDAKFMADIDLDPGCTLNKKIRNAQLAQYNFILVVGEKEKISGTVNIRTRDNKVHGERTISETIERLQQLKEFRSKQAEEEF
Chain of UniProt Q07065 (Q07065 whole entry): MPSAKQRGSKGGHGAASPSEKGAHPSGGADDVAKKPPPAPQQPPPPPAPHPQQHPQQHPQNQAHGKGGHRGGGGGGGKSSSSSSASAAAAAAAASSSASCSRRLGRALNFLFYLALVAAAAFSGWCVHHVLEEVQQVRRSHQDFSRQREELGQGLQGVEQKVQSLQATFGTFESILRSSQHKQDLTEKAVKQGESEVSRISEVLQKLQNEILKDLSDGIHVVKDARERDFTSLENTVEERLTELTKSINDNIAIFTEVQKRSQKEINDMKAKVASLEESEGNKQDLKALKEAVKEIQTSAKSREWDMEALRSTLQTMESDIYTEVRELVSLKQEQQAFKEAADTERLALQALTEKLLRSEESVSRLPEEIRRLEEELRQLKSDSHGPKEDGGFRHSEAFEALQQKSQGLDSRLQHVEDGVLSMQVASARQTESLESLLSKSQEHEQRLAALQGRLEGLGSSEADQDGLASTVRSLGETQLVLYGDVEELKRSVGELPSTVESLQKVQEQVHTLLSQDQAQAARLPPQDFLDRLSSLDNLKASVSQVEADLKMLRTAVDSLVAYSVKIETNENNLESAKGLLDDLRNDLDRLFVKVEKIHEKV
Chain of UniProt Q96TA1 (Q96TA1 whole entry): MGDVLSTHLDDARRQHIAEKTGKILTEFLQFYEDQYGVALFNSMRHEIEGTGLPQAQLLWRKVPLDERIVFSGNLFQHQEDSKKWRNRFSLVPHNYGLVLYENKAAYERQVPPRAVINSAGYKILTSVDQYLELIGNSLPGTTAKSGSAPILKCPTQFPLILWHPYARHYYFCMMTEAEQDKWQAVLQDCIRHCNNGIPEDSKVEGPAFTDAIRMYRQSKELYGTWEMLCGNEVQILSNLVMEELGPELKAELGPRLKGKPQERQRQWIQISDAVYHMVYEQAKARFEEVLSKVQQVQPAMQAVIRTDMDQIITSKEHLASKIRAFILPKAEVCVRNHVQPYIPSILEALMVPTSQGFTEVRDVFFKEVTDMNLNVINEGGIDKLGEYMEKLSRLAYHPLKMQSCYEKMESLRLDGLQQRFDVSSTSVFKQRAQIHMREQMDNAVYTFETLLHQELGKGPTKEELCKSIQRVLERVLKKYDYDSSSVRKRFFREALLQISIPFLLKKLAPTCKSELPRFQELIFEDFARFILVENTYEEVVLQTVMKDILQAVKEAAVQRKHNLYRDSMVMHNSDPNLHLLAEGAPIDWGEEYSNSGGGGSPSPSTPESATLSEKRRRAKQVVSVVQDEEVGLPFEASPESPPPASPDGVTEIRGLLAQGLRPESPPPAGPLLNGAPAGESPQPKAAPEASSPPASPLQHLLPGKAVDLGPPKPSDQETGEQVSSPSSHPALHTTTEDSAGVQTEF
Chain of UniProt Q02790 (Q02790 whole entry): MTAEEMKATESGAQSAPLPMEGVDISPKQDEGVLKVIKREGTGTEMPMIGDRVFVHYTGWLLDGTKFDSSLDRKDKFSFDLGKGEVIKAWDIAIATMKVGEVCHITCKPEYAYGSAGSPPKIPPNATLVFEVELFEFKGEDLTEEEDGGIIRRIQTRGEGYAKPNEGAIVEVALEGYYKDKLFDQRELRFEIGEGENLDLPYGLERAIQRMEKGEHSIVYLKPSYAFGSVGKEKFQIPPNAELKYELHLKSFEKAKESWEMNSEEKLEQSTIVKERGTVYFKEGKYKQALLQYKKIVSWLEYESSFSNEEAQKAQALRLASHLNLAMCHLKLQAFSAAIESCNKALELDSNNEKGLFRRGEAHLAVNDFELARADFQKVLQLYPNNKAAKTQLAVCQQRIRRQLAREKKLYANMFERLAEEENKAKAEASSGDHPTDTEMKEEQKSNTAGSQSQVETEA
Chain of UniProt P06213 (P06213 whole entry): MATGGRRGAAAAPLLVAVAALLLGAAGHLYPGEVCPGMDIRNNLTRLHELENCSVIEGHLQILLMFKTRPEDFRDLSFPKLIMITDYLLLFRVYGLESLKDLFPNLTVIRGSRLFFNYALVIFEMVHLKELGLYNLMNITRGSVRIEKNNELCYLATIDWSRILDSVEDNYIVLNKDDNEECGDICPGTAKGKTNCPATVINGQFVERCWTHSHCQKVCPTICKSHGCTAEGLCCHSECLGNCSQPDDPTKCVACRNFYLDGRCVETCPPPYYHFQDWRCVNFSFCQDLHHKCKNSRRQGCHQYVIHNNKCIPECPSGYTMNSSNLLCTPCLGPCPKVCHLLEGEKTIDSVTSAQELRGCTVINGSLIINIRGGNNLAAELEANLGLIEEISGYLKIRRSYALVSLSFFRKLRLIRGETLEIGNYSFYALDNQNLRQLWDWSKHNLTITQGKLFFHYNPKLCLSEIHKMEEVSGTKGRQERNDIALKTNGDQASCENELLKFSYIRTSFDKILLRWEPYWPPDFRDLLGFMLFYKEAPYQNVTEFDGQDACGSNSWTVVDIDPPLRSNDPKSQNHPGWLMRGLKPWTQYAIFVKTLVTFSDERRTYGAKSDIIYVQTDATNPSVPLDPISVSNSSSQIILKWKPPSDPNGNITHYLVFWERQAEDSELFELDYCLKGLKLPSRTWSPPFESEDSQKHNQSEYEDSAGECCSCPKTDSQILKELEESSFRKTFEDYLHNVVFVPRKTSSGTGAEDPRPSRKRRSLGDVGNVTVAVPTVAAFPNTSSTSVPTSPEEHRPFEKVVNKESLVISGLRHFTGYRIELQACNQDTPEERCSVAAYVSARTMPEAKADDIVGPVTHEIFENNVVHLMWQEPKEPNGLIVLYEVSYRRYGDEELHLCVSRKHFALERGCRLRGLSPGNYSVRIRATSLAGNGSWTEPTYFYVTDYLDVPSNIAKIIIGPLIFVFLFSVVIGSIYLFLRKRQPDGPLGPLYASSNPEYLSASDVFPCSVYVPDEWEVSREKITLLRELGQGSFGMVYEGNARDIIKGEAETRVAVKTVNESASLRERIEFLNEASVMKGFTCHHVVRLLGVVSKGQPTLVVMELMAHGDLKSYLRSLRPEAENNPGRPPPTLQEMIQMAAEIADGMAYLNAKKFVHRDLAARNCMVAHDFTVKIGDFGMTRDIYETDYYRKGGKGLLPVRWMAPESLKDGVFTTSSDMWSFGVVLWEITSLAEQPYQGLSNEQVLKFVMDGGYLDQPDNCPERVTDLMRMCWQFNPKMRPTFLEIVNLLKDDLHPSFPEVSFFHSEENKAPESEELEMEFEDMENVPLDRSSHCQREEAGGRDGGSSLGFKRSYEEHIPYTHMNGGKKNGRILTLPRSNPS
Chain of UniProt P26038 (P26038 whole entry): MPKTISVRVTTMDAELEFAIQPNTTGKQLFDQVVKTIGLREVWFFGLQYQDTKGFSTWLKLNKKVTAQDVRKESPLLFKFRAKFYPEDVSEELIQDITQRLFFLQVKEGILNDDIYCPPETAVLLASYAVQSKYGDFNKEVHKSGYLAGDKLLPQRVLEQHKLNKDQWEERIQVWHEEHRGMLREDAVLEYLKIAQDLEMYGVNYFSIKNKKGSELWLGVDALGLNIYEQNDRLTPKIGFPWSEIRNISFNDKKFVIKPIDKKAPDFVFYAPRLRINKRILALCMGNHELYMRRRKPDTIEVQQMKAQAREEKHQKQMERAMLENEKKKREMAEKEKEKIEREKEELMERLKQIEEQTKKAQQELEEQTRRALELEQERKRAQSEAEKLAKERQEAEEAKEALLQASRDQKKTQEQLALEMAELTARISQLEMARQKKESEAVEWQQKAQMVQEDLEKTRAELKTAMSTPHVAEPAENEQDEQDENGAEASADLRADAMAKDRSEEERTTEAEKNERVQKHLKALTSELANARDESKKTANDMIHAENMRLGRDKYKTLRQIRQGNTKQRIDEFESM
Chain of UniProt P30086 (P30086 whole entry, looked up): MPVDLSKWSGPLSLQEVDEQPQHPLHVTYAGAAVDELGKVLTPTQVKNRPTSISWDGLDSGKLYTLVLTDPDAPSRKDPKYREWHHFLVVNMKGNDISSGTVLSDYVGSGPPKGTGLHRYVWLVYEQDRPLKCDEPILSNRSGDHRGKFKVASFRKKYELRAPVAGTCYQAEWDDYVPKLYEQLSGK

**Q.** Which “lysine labeling ratio R10:1” value does the source give for UniProt Q9HDC9 (lysine site: K356) here?
**A.** 2.37

**Q.** Which “lysine labeling ratio R10:1” value does the source give for “IQGAP1 (lysine site: K856) (UniProt P46940)” here?
**A.** 1.47 (active)

**Q.** Which “lysine labeling ratio R10:1” value does the source give for “YBX1 (lysine site: K137) (UniProt P67809)” here?
**A.** 7.5

**Q.** “RAB13 (lysine site: K107) (UniProt P51153)” was tested. Which “lysine labeling ratio R10:1” value did it give?
**A.** 0.523 (active)

**Q.** Which “lysine labeling ratio R10:1” value does the source give for “XRCC6 (lysine site: K582) (UniProt P12956)” here?
**A.** 1.52 (active)

**Q.** “GAS1 (lysine site: K192) (UniProt P54826)” was tested. Which “lysine labeling ratio R10:1” value did it give?
**A.** 1.34 (active)

**Q.** UniProt Q9Y653 (lysine site: K49) was tested. Which “lysine labeling ratio R10:1” value did it give?
**A.** 1.54 (active)

**Q.** With “TFPI (lysine site: K68) (UniProt P10646)” as the target, how does the “lysine labeling ratio R10:1” value read?
**A.** 1.41 (active)

**Q.** How did the “lysine labeling ratio R10:1” value turn out when “MYH9 (lysine site: K1835) (UniProt P35579)” was run?
**A.** 1.11 (active)

**Q.** For UniProt P46781 (lysine site: K11), which “lysine labeling ratio R10:1” value is on record?
**A.** 4.03

**Q.** Which “lysine labeling ratio R10:1” value does the source give for “INSR (lysine site: K903) (UniProt P06213)” here?
**A.** 2.04

**Q.** “FKBP4 (lysine site: K274) (UniProt Q02790)” was tested. Which “lysine labeling ratio R10:1” value did it give?
**A.** 2.78

**Q.** How did the “lysine labeling ratio R10:1” value turn out when “CCT4 (lysine site: K489) (UniProt P50991)” was run?
**A.** 2.21

**Q.** “THBS1 (lysine site: K1103) (UniProt P07996)” was tested. Which “lysine labeling ratio R10:1” value did it give?
**A.** 0.85 (active)

**Q.** With “PFAS (lysine site: K639) (UniProt O15067)” as the target, how does the “lysine labeling ratio R10:1” value read?
**A.** 1.58 (active)

**Q.** Which “lysine labeling ratio R10:1” value does the source give for UniProt P62244 (lysine site: K60) here?
**A.** 2.48

**Q.** How did the “lysine labeling ratio R10:1” value turn out when “CKAP4 (lysine site: K191) (UniProt Q07065)” was run?
**A.** 2.86

**Q.** For “RPL4 (lysine site: K239) (UniProt P36578)”, which “lysine labeling ratio R10:1” value is on record?
**A.** 2.48

**Q.** With UniProt Q96TA1 (lysine site: K322) as the target, how does the “lysine labeling ratio R10:1” value read?
**A.** 5.91

**Q.** Which “lysine labeling ratio R10:1” value does the source give for “RPL4 (lysine site: K294) (UniProt P36578)” here?
**A.** 3.4

**Q.** “TMEM30A (lysine site: K155) (UniProt Q9NV96)” was tested. Which “lysine labeling ratio R10:1” value did it give?
**A.** 2.09

**Q.** For “LAMC1 (lysine site: K1258) (UniProt P11047)”, which “lysine labeling ratio R10:1” value is on record?
**A.** 1.54 (active)

**Q.** “PAFAH1B1 (lysine site: K54) (UniProt P43034)” was tested. Which “lysine labeling ratio R10:1” value did it give?
**A.** 3.44

**Q.** For “PGRMC1 (lysine site: K102) (UniProt O00264)”, which “lysine labeling ratio R10:1” value is on record?
**A.** 5.04

**Q.** “ERLIN2 (lysine site: K205) (UniProt O94905)” was tested. Which “lysine labeling ratio R10:1” value did it give?
**A.** 3.71

**Q.** UniProt Q15149 (lysine site: K1815) was tested. Which “lysine labeling ratio R10:1” value did it give?
**A.** 3.79

**Q.** For “PTK7 (lysine site: K518) (UniProt Q13308)”, which “lysine labeling ratio R10:1” value is on record?
**A.** 1.76 (active)

**Q.** For “MCAM (lysine site: K236) (UniProt P43121)”, which “lysine labeling ratio R10:1” value is on record?
**A.** 6.1

**Q.** How did the “lysine labeling ratio R10:1” value turn out when “CORO1C (lysine site: K329) (UniProt Q9ULV4)” was run?
**A.** 1.19 (active)

**Q.** With “CD97 (lysine site: K499) (UniProt P48960)” as the target, how does the “lysine labeling ratio R10:1” value read?
**A.** 3.84

**Q.** For UniProt P26639 (lysine site: K319), which “lysine labeling ratio R10:1” value is on record?
**A.** 2.46

**Q.** With “PEBP1 (lysine site: K113) (UniProt P30086)” as the target, how does the “lysine labeling ratio R10:1” value read?
**A.** 2.7

**Q.** How did the “lysine labeling ratio R10:1” value turn out when “ECH1 (lysine site: K83) (UniProt Q13011)” was run?
**A.** 1.59 (active)

**Q.** For MSN (lysine site: K3) (UniProt P26038), which “lysine labeling ratio R10:1” value is on record?
**A.** 8.6

**Q.** With “ATAD3B (lysine site: K214) (UniProt Q5T9A4)” as the target, how does the “lysine labeling ratio R10:1” value read?
**A.** 2.61

**Q.** With “EEF2 (lysine site: K498) (UniProt P13639)” as the target, how does the “lysine labeling ratio R10:1” value read?
**A.** 3.9

**Q.** How did the “lysine labeling ratio R10:1” value turn out when “RDX (lysine site: K165) (UniProt P35241)” was run?
**A.** 2 (active)

**Q.** With “ITGB1 (lysine site: K100) (UniProt P05556)” as the target, how does the “lysine labeling ratio R10:1” value read?
**A.** 10.5

**Q.** Which “lysine labeling ratio R10:1” value does the source give for UniProt P05787 (lysine site: K483) here?
**A.** 2.46

**Q.** For “UFC1 (lysine site: K33) (UniProt Q9Y3C8)”, which “lysine labeling ratio R10:1” value is on record?
**A.** 3.81
